Compound activity as filed in PubChem BioAssay.
Rows were chosen to be rich in hits. Some 21% of all compounds tested hit in one or more screens of this group.
Pf growth 48h: Primary qHTS for delayed death inhibitors of the malarial parasite plastid, 48 hour incubation; 310,000 compounds, 5.9% hits; Potency, µM (titrated, usually from 28.7 µM), for the others: at the top dose activity change, negative = inhibition, usual class: inhibitors; AID 504832, 2011; P. falciparum luciferase growth in erythrocytes, 48 h; note: potency is the fitted concentration of half-maximal effect; % is set by controls: 0 for no effect and ±100 for the full control effect
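Read-out is firefly luciferase luminescence from an integrated reporter in P. falciparum, so falling signal marks reduced parasite growth. Infected erythrocytes were at 2% hematocrit and 0.1% parasitemia (final) in Albumax-supplemented RPMI 1640.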
Pf growth 96h: Primary qHTS for delayed death inhibitors of the malarial parasite plastid, 96 hour incubation; P. falciparum luciferase reporter growth, 96 h; Potency, µM (highest dose often 28.7 µM), for inactives: top-dose activity change, negative = inhibition, usual class: inhibitors; 320,000 compounds, 6.9% hits; AID 504834, 2011; note: potency is the fitted concentration of half-maximal effect; % is set by controls: 0 for no effect and ±100 for the full control effect
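Compounds incubated with erythrocytes infected by luciferase-expressing P. falciparum (2% hematocrit, 0.05% parasitemia final) for 96 hours, 37 C in 5% CO2. Growth inhibition scored as decreased luciferase luminescence.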
NS1 inh: qHTS Assay for Inhibitors of Influenza NS1 Protein Function. 270,000 compounds, 0.4% hits. Potency, µM (titrated, usually from 46.1 µM), inactives show at the highest dose activity, positive = more growth. AID 2326, 2010; calls by dose curve; note: potency is the fitted concentration of half-maximal effect; actives are rising curves; nearly all actives have a fitted effect of over 50% in size
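Compounds were scored for reversing the slow growth caused by influenza A NS1 in S. cerevisiae, measured by optical density at 600 nm. Assay medium contained 2% galactose at pH 6.0; NS1-free yeast of the same strain were the positive control.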
Shiga inhibitor: A qHTS for Small Molecule Inhibitors of Shiga Toxin | 290,000 compounds, 9.2% hits | Vero cells, Shiga toxin protein synthesis inhibition reporter | inhibition, % at 38.7 µM; in the data active = inhibition mostly above about 28%, no sharp cut-off; inactive = mostly below about 43%; note: 0% is about no effect
Giardia FBPA inh: qHTS Assay for Inhibitors of Fructose-1,6-bisphosphate Aldolase from Giardia Lamblia; A8B2U2; purified Giardia FBPA; Potency, µM (top dose mostly 59.6 µM), for inactives: at the highest dose activity, negative = inhibition, usual class: inhibitors; 290,000 compounds, 0.71% hits; note: potency is the fitted concentration of half-maximal effect; % is set by controls: 0 for no effect and ±100 for the full control effect; nearly all actives have a fitted effect of over 55% in size
Target sequence (A8B2U2 whole entry, looked up): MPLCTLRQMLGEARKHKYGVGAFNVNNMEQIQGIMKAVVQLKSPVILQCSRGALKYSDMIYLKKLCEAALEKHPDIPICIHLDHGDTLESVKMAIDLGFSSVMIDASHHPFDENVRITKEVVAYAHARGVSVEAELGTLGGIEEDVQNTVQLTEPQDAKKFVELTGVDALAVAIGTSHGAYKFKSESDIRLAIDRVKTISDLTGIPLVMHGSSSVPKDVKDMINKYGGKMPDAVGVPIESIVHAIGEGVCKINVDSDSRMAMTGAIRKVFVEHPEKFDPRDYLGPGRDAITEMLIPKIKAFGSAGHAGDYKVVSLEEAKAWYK
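40 nM FBPA preincubated 10 min at RT with compound (up to 57.5 uM final), then substrate plus GAPDH/TPI/NAD/arsenate coupling and diaphorase/resazurin added. Fluorescence read after 20 min at RT, 525/598 nm.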
Cycloheximide cs: Cycloheximide Counterscreen for Small Molecule Inhibitors of Shiga Toxin; cell reporter, cycloheximide protein synthesis inhibition counterscreen; max response, %; 300,000 compounds, 12% hits; in the data active = max response mostly above about 13%, no sharp cut-off; inactive = mostly below about 14%; note: read at 38.3 µM for the half of the compounds with a filed dose; 0% is about no effect
Numbers without * were called inactive; ? = inconclusive; / = not tested or not shown; [ ] = dose if it differs, or a comment. Unless noted, calls come from the whole dose curve; as a rule, active = well fitted curve in the direction sought with a large enough effect; inconclusive = small, poorly fitted or top-dose-only effect, or another doubt; inactive = no such curve, though single readings can be large; an effect the other way counts as inactive or inconclusive.

SMILES	Pf growth 48h	Pf growth 96h	NS1 inh	Shiga inhibitor	Giardia FBPA inh	Cycloheximide cs
C/C(=C\C(=O)c1ccccc1)Nc1ccc2c(c1)OCO2	167%	?	13%	50*	-25%	37*
Cc1ccc(C(=O)CCC(=O)Nc2cccc(C)c2)cc1	23%	0%	13%	-9	3%	-1
NCCc1ccc(S(=O)(=O)O)cc1[N+](=O)[O-]	/	/	-3%	/	/	/
CCC(C)(C)n1nnnc1C(c1ccc(OC)c(OC)c1)N1CCN(c2ccc(F)cc2)CC1 (stereo unspecified)	13µM*	/	-12%	-6	-25%	-2
COc1ccc2c(c1)OCc1c-2oc2cc(OC)ccc12	/	/	/	/	-1%	/
CCOC(=O)c1ccc(-c2ccc(/C=N/NC(=O)CN(c3cccc(C)c3)S(C)(=O)=O)o2)cc1	52%	?	-28%	-5	4%	2
CCc1ccc(NC(=O)C2CCN(C(=O)[C@@H]3Cc4ccccc4CN3)CC2)cc1	-23%	?	?	60*	?	34*
NC(=O)c1cccc2c3c([nH]c12)CCCC3	44%	-10%	-15%	87*	-7%	36*
CSCC(=O)NC1CCCc2c1cnn2-c1cc(F)cc(F)c1 (stereo unspecified)	0%	?	-11%	14	2%	14*
O=C(O)/C=C/c1ccc(O)c(O)c1	-8%	-5%	2%	8	?	3
Cc1cc(C(=O)NC2CCCc3c2cnn3-c2ccc(C)c(C)c2)no1 (stereo unspecified)	-19%	-8%	-46%	19	/	15*
COc1ccc(Cn2c(O)c(C=Nc3ccc(O)cc3)c3ccccc3c2=O)cc1	-23%	12µM*	?	-3	-5%	7
Cc1ccccc1CN1CCN(C(=O)c2ccc(F)cc2)CC1	18%	-24%	2%	-10	?	1
Cc1noc(C)c1S(=O)(=O)N(CC(=O)NC(C)c1ccccc1)c1ccc(C(C)C)cc1 (stereo unspecified)	?	?	2%	-2	/	1
c1ccc2c(c1)Sc1ccccc1N2CCN1CCCC1	17µM*	15µM*	/	/	/	/
NS(=O)(=O)c1ccc(CCNC(=O)CCCCCNc2nc(=S)[nH]c3ccccc23)cc1	-7%	2.9µM*	-4%	6	-1%	-1
COC(c1ccccc1)c1nnc(CCC(=O)NC2CCCCC2)o1 (stereo unspecified)	13%	-28%	-1%	26	4%	17*
Cc1nn(C)cc1S(=O)(=O)N1CCN(c2ccccc2)CC1	4%	37%	?	-8	-4%	-5
Cc1ccc(-c2csc3nc4c5ccccc5c(NCCCN(C)C)nn4c(=O)c23)cc1	?	?	/	-2	7%	-1
CC(C)C(NC(=O)c1c(F)cccc1F)C(=O)NC1CC(C)(C)NC(C)(C)C1 (stereo unspecified)	9%	11%	-4%	-11	9%	-3
Cc1ccc(NC(=O)c2nsc(Cl)c2Cl)cc1	140%	318%	-4%	70*	-1%	56*
CCCCOc1ccc(C2C3CN(C(=O)OCC)CC=C3C(C#N)=C(N)C2(C#N)C#N)cc1OC (stereo unspecified)	12µM*	/	-34%	3	-19%	7
COc1ccc(NC(=O)N2CC[C@@]3(CCCN(C(=O)c4csnn4)C3)C2)cc1	/	/	/	/	1%	/
Cc1ccc(C(O)CSc2nnc(-c3ccc4ccccc4c3)n2C)cc1 (stereo unspecified)	-4%	0%	-6%	-10	0%	-2
Cc1ccc(-n2nc(C)c3c(C)c(CCC(=O)O)c(C)nc32)cc1	16%[0.00184 µM]	?	-43%	18	5%	-2
NC(=O)C1(N2CCCCC2)CCN(CC(=O)Nc2cc(Cl)ccc2Cl)CC1	12µM*	18%	-5%	2	5%	-4
O=C(CSc1ncn[nH]1)NCc1ccccc1Cl	30%	21%	-16%	5	-8%	11
